Results reported in ChEMBL document CHEMBL4513146, “CO-ADD screening of Karazin Kharkiv National University (Ukraine) compounds”.
Results with a measured potency or affinity are listed apart.

What was measured:
[1] = test system: Staphylococcus aureus; conditions: Concentration 32 ug.mL-1;; ASSAY_TEST Inhibition of Bacterial Growth; detection method Absorption (OD600); MEDIA CAMHB; plate type 384well; NBS; CORNING #3640; time 18 hr
[2] = test system: Escherichia coli; conditions: Concentration 32 ug.mL-1;; ASSAY_TEST Inhibition of Bacterial Growth; detection method Absorption (OD600); MEDIA CAMHB; plate type 384well; NBS; CORNING #3640; time 18 hr

SMILES	Inhibition [1]	Inhibition [2]
N#Cc1ccc(NC(=O)Cn2nc3c(Oc4ccccc4)nccn3c2=O)cc1	-0.45%	-6.5%
Cc1ccc(NC(=O)Cn2nc3ccc(SC(C)(C)C)nn3c2=O)cc1C	-0.92%	2.46%
Cc1ccc(NC(=O)Cn2nc3c(Oc4cccc(C)c4C)nccn3c2=O)c(Br)c1	0.42%	-4.42%
Cc1nnc2c(=O)n(CC(=O)Nc3cccc(Br)c3)c3ccccc3n12	15.88%	-0.63%
Cc1ccc(Oc2nccn3c(=O)n(CC(=O)Nc4cc(F)ccc4F)nc23)cc1	15.96%	-1.03%
Cc1cc(C)c(NC(=O)Cn2nc3c(SC4CCCCC4)nccn3c2=O)c(C)c1	12.7%	-1.77%
CCOc1ccc(NC(=O)Cn2nc3ccc(SCc4ccc(Cl)cc4)nn3c2=O)cc1	5.28%	-5.7%
O=C(CSc1nnc2c(=O)n(-c3ccc(F)c(F)c3)ccn12)c1cccc(Cl)c1	13.4%	-3.45%
Cc1cc2nn(CC(=O)Nc3cc(F)ccc3C)c(=O)n2c(Nc2ccc(C)c(F)c2)n1	2.63%	-8.01%
CCc1nnc2c(SCC(=O)Nc3ccc(OC)c(Cl)c3)nc3ccccc3n12	9.23%	5.47%
COc1ccc(N(Cc2ccc(Cl)cc2)S(=O)(=O)c2ccc3nncn3c2)cc1	-6.81%	-4.15%
COc1ccc(-c2nc(CSc3nc4ccccc4n4c(C(C)C)nnc34)c(C)o2)cc1OC	-10.5%	0.54%
Cc1ccc(Oc2nccn3c(=O)n(CC(=O)N4CCN(c5ccc(F)cc5)CC4)nc23)cc1	10.18%	1.45%
O=C(Cn1nc2c(SC3CCCCC3)nccn2c1=O)Nc1ccccc1Br	-0.6%	-5.42%
CCOC(=O)C1CCN(c2nc3ccccc3n3c(=O)n(CC(=O)Nc4ccccc4F)nc23)CC1	2.72%	-5.37%
COC(=O)c1ccc(NC(=O)Cn2nc3ccc(S(=O)(=O)c4ccccc4)nn3c2=O)cc1	-1.97%	-13.66%
COc1cccc(-c2nc(CSc3nc4ccccc4n4c(C)nnc34)c(C)o2)c1OC	2.75%	-2.95%
Cc1ccc(NC(=O)CSc2nnc3c4cc(-c5ccccc5)nn4ccn23)c(C)c1	-9.27%	-11.37%
CCc1ccccc1Sc1nccn2c(=O)n(CC(=O)Nc3cccc(C)c3)nc12	2.29%	-6.79%
Cc1ccc(CNC(=O)CSc2nnc3c4cc(-c5ccc(C)cc5)nn4ccn23)cc1	9.17%	0.59%
Cc1ccc(-c2cc3c4nnc(CCC(=O)N5CCC(Cc6ccccc6)CC5)n4ccn3n2)cc1C	10.73%	2.4%
CC(C)c1nnc2c(=O)n(CC(=O)Nc3ccc(Cl)c(Cl)c3)c3ccccc3n12	8.95%	5.48%
O=C(Cn1nc2c(SCc3ccc(Cl)cc3)nccn2c1=O)Nc1ccccc1F	4.88%	-0.33%
O=C(Cn1nc2c3cc(-c4ccc(Cl)cc4)nn3ccn2c1=O)NC1CCCC1	-0.6%	-3.32%
Cc1ccc(Sc2nccn3c(=O)n(CC(=O)Nc4ccccc4C)nc23)c(C)c1	-3.06%	-8.99%

SMILES	Inhibition [1]	Inhibition [2]
O=C(CCc1nnc2c3cc(-c4ccc(F)cc4)nn3ccn12)N1CCC(Cc2ccccc2)CC1	6.97%	-0.02%
Cc1ccc(CN(c2cccc(F)c2)S(=O)(=O)c2ccc3nnc(C)n3c2)cc1	-4.51%	-15.84%
CC1CC(C)CN(c2nccn3c(=O)n(CC(=O)NCc4ccccc4Cl)nc23)C1 (stereo not drawn)	3.32%	2.48%
O=C(CSc1nnc2c(=O)n(-c3ccc(F)c(F)c3)ccn12)c1c[nH]c2ccccc12	13.28%	-5.88%
CC(=O)c1cccc(NC(=O)Cn2nc3c(N4CCN(c5ccccc5C)CC4)nccn3c2=O)c1	17.73%	2.22%
Cc1ccc(NC(=O)Cn2nc3ccc(SC4CCCCC4)nn3c2=O)cc1C	-6.2%	-13.15%
CC(C)CCn1c(=O)c2sccc2n2c(=O)n(Cc3c(F)cccc3Cl)nc12	13.63%	0.76%
Cc1ccc(NC(=O)Cn2nc3ccc(-c4ccccc4)nn3c2=O)cc1	2.61%	-12.45%
O=C(Cn1nc2c3cc(-c4ccccc4)nn3ccn2c1=O)N1CCCc2ccccc21	4.94%	2.28%
CC(C)c1nnc2c(=O)n(CC(=O)Nc3ccccc3)c3ccccc3n12	12.53%	4.36%
COc1ccc(CNC(=O)Cn2nc3c4cc(-c5ccc(C)c(C)c5)nn4ccn3c2=O)cc1	6.21%	2.95%
COC(=O)c1ccccc1NC(=O)Cn1nc2c(Oc3ccc(C)cc3)nccn2c1=O	-0.21%	-6.37%
O=C(Cn1nc2c(Oc3ccccc3)nccn2c1=O)Nc1ccc2c(c1)OCCO2	7.17%	2.24%
COCCCNC(=O)CSc1nnc2c(=O)n(Cc3ccc(F)cc3)ccn12	10.54%	-1.15%
CCOc1ccc(-n2ccn3c(SCC(=O)c4ccc(F)cc4)nnc3c2=O)cc1	21.72%	2.02%
CCOc1ccc(-n2ccn3c(SCC(=O)c4cccc(OC)c4)nnc3c2=O)cc1	10.49%	-5.2%
CCc1ccccc1NC(=O)CSc1nnc2ccc(C(=O)Nc3cccc(F)c3)cn12	19.17%	1.35%
COc1ccc(CN(c2ccc(F)cc2)S(=O)(=O)c2ccc3nnc(C)n3c2)cc1F	-10.32%	-13.96%
Cc1cc(C)cc(N(Cc2ccccc2)S(=O)(=O)c2cccn3c(C)nnc23)c1	-1.33%	-7.5%
Cc1ccc(Sc2nccn3c(=O)n(CC(=O)Nc4ccc(Br)cc4C)nc23)c(C)c1	-15.15%	-16.85%
Cc1nnc2ccc(S(=O)(=O)N(Cc3ccccc3F)c3ccc(Cl)cc3)cn12	-12.68%	-19.04%
COc1ccccc1-n1ccn2c(SCC(=O)Nc3ccc4c(c3)OCCO4)nnc2c1=O	18.21%	-1.11%
Cc1ccc(C)c(-c2cc3c4nnc(CCC(=O)NCCc5ccc(Cl)cc5)n4ccn3n2)c1	5.83%	3.02%
O=C(Cn1nc2c(N3CCOCC3)nccn2c1=O)Nc1cc(C(F)(F)F)ccc1Cl	6.98%	4.52%
